# Experimental data reported in publication PMC8159961, “Exploring protein hotspots by optimized fragment pharmacophores” (Nature Communications, 2021).
# A number with no mark means an inactive call. The rule behind the calls is not given here.
# Molecular target: thrombin (human, UniProt P00734)
# Experiment: primary screen, binary call; higher = more effect of the substance
# Parameters: screenings were carried out in duplicate in one independent experiment
# Conditions: 200 µM
# Procedure: Protease inhibitory assays were performed in transparent microtiter plates in a final volume of 200 µL with the use of chromogenic substrates. The reaction rates in the absence and in the presence of the inhibitor were measured; screenings were carried out in duplicate in one independent experiment and Ki values were determined in triplicate in two independent experiments.
row,Compound,Thrombin
1,N#CCCN1CCc2ccccc21,0
2,O=C(CN1CCNCC1)c1ccccc1,0
3,Brc1ccc(-c2ccon2)cc1,0
4,COc1ccc(C2=CCNCC2)cc1,0
5,FC1(F)CNCC(F)(F)O1,0
6,N#Cc1ccc2ncsc2c1,0
7,O=C1CSC(Nc2ccc(F)cc2)=N1,0
8,Cc1cnc(C(F)(F)F)cn1,0
9,Cc1ccc(CCNc2ccccc2)cn1,0
10,NC(=O)N1CCC(C(=O)O)CC1,1 (active)
11,O=C1CCCc2occc21,0
